Consider 60 molecules from PubChem BioAssay AID1566 (Sanford-Burnham Center for Chemical Genomics, 2009).

Each structure is given as a SMILES string. About 1,800 (0.62%) of roughly 290,000 compounds were called active. The full list was thinned out, with actives kept by preference. Values without a mark were called inactive. Rule as the data show it: active = inhibition above about 50%; inactive = the rest.

This experiment can be described thus: inhibition of NOD2-driven NF-kB reporter – cell-based, luminescence, uHTS, HEK293 (AID 1566). The conditions noted are these: HEK293 NOD2/NF-kB luciferase reporter, at 4 µM, hits give high values. For orientation: Reporter assays use an easily measured gene product as a stand-in for the process of interest.
The inhibition is the relative decrease from the control value, in per cent. `Cc1nc(N2CCN(S(=O)(=O)c3ccc(Br)cc3)CC2)c2c(C)c(C)sc2n1`: the inhibition is 45%. The same measure for `Cc1ccc(S(=O)(=O)N(CC(=O)NCCSCc2ccco2)c2ccc(F)cc2)cc1`: -2.2%; for `Cc1ccc(NC(=O)CCSc2nnc3ccccn23)cc1`: 18.1%. Turning to `Nc1cc(S(=O)(=O)N2CCCCC2)ccc1N1CCOCC1`, the inhibition is 9.9%. The value for `CC(=O)Nc1c(-c2ccc(F)cc2)nc2ccccn12` was -10.8%; that for `Cc1c(/C(O)=C2/C(=O)C(=O)N(CCN3CCOCC3)C2c2ccccn2)cnn1-c1ccccc1` (stereo not given) was 56.8% (active). The value for `O=S(=O)(Nc1cccc(-c2cn3cccnc3n2)c1)c1ccc(F)cc1` was 0.9%.

With `CCOC(=O)c1ccc(NC(=O)C2CCCO2)cc1` (stereo not given), the inhibition was -21.8%. With `COc1ccc(COC(=O)C2=C(C)NC(=O)NC2c2ccc(F)cc2)cc1` (stereo not given), the inhibition is 50.5% (active).

On to `COCCCN1C(=O)C(O)=C(C(=O)c2ccco2)C1c1cccc(Br)c1` (stereo not given), for which the inhibition is 7.1%. The same measure for `CCOC(=O)C(=CNc1ccc(NC2=NCC(C)(C)S2)cc1)C(=O)OCC`: 34.9%; for `Cc1sc(NC(=O)CCC(=O)O)c(C(N)=O)c1-c1ccccc1`: -3.9%; for `O=C(N/N=C/c1ccc2c(c1)OCO2)c1ccc2c(c1)OCO2`: -137%. The value for `O=C(Nc1nc2cc3c(cc2s1)OCCO3)c1cccc(N2C(=O)CCC2=O)c1` was -37.4%; that for `O=C(c1ccc(Cl)cc1)n1c(NCc2ccccc2)n[nH]c1=S` was -38.1%.

For the molecule `Oc1ccc2ccccc2c1/C=N/Nc1nnc(-c2ncc[nH]2)c2ccccc12`, the inhibition was 66.3% (active). The same measure for `N#CC1=C(N)Oc2n[nH]c(-c3cccnc3)c2C1c1cc(F)ccc1F` (stereo not given): -1.5%; for `Cc1cccc(C(=O)NC(=S)Nc2ccc3[nH]c(=O)[nH]c3c2)c1`: -10.1%. The same measure for `COc1ccc2cc3cc(C(=O)NCCC(C)C)oc3nc2c1`: 10.4%. As for `COCC(=O)Nc1nc2ccc(C)cc2s1`, the inhibition is -98.9%. The value for `CCn1c(=O)c(=O)[nH]c2cc(C(=O)NC(C)c3ccc(S(N)(=O)=O)cc3)ccc21` (stereo not given) was -19.7%; that for `FC(F)(F)c1cc(-c2ccccc2)nc2ncnn12` was -1.1%; that for `CCC(=O)NC(c1ccc(C)cc1)c1ccc2cccnc2c1O` (stereo not given) was 70% (active). `COc1ccc(S(=O)(=O)N/N=C\c2ccc3c(c2)OCO3)c(OC)c1`: the inhibition was 51.2% (active). The value for `Cc1nn(-c2ccc(C(=O)O)cc2)c(C)c1Cl` was 11.5%; that for `O=C(NCCn1cccn1)c1ccc(OC2CCN(C(=O)C3CC3)CC2)cc1` was -27.2%. The value for `CCCC(=O)NC(c1ccc(C)cc1)c1ccc2cccnc2c1O` (stereo not given) was 13%. The same measure for `COc1ccc(C2NC(=S)NC(C)=C2C(=O)c2ccccc2)cc1OC` (stereo not given): 3.4%; for `CCN1CCN(C2=C(NS(=O)(=O)c3ccccc3)C(=O)c3ccccc3C2=O)CC1`: 18.2%; for `Cc1cc(=O)[nH]c2ccc(S(=O)(=O)Nc3ccccc3)cc12`: 4.4%.

With `CCn1c(=O)c(C(=O)Nc2ccccc2S(N)(=O)=O)c(O)c2ccccc21`, the inhibition is -12.7%. The same measure for `O=C(CSc1nnc(CNC(=O)c2ccco2)o1)Nc1ccc(OC(F)(F)F)cc1`: 9.8%; for `CN(c1ccc2nc3ccccc3c(=O)n2n1)C1CCCCC1`: 79% (active); for `Cc1ccccc1NC(=O)c1sc2nc(N3CCOCC3)c3c(c2c1N)CCCC3`: 23.1%. The same measure for `c1ccc(-c2ccccc2OCCCN2CCOCC2)cc1`: -29.3%; for `COc1ccc(CC(NC(C)=O)C(=O)NC2CCN(C(=O)C3CCCCC3)CC2)cc1OC` (stereo not given): 13.5%; for `CC(C)NC(=O)NC(=O)COC(=O)c1c2c(nc3ccccc13)CCC2`: 51.1% (active). The same measure for `O=C(Nc1ccc(N2CCCC2)cc1)c1cc(Br)ccc1Cl`: -11.7%. Turning to `COc1ccc(-c2cn3c(C)c(C(=O)N4CCN(c5ccccc5F)CC4)sc3n2)cc1`, the inhibition is 25.5%. On to `Nc1c(-c2n[nH]c(=S)n2-c2ccc(Cl)cc2Cl)cnn1-c1ccccc1`, for which the inhibition is -0.1%. The same measure for `Cc1csc2c(N3CCN(C(=O)Nc4ccc(OC(F)(F)F)cc4)CC3)ncnc12`: 10.4%; for `COc1ccccc1/C=C/C(=O)/C=C/c1ccccc1O`: 50.2% (active). The same measure for `O=[N+]([O-])c1ccc(Nc2ccccc2O)c2nonc12`: 16%; for `COc1ccc(-n2ncc3c(N4CCC(C(N)=O)CC4)ncnc32)cc1`: -46.4%. The value for `Cc1c(CCC(=O)O)c(=O)oc2c(C)c3occ(-c4ccc(Br)cc4)c3cc12` was 41%; that for `Cc1cc(C)c[n+](C(C)C(=O)c2ccc(-c3ccccc3)cc2)c1` (stereo not given) was 53.1% (active); that for `Oc1ccc(-c2nccc(-c3cccs3)n2)cc1` was -139%. Take `Oc1ccc(Br)cc1CNc1ccccn1`: the inhibition is -10.8%. The value for `Cc1oc2c(C)c3oc(=O)c(CCC(=O)NCCCCCC(=O)O)c(C)c3cc2c1C` was 18.8%; that for `COc1ccc(OCC(=O)N/N=C/c2ccc(N(C)C)cc2)cc1` was -12.2%; that for `O=C1OCC2=C1C(c1ccccc1)CC(=O)N2c1ccc(F)cc1` (stereo not given) was -3.1%. The value for `O=C(CNC(=S)N(CCCN1CCOCC1)Cc1cccs1)N1CCCCCC1` was -0.9%; that for `O=C(CCCCCn1c(=S)[nH]c2ccc(N3CCOCC3)cc2c1=O)NCc1ccccc1` was 29.5%. The same measure for `COc1cccc(C2CC(=O)NC(SC)=C2C#N)c1` (stereo not given): 27.4%; for `O=C(Nc1ccc(Cl)cc1)c1cc(Br)ccc1OCC(=O)N1CCOCC1`: 40%. As to `Cc1cc(/C=C2\SC(=O)N(C)C2=O)c(C)n1-c1ccc(O)cc1`, the inhibition is 0.7%. The same measure for `Cc1ccc(NS(=O)(=O)c2c(C)nc3sccn3c2=O)cc1C`: 12.9%. For the molecule `CC(C)(C)c1ccc(-n2ncc3c2CCCC3NC(=O)CCN2CCCCC2=O)cc1` (stereo not given), the inhibition is 17.1%.

On to `Nc1nc(-c2cccs2)c(CC(=O)O)s1`, for which the inhibition was 4.5%. The value for `Cc1cccc(-c2nc3c(c(SCC(=O)N4CCOCC4)n2)Cc2c(CO)cnc(C)c2O3)c1` was 42.3%.
